Each structure is given as a SMILES string.

In the test the target is Death-associated protein kinase 1 (Homo sapiens) (UniProt P53355). To be noted: at 1 µM.
Death-associated protein kinase 1 (Homo sapiens), sequence (P53355 whole entry, looked up): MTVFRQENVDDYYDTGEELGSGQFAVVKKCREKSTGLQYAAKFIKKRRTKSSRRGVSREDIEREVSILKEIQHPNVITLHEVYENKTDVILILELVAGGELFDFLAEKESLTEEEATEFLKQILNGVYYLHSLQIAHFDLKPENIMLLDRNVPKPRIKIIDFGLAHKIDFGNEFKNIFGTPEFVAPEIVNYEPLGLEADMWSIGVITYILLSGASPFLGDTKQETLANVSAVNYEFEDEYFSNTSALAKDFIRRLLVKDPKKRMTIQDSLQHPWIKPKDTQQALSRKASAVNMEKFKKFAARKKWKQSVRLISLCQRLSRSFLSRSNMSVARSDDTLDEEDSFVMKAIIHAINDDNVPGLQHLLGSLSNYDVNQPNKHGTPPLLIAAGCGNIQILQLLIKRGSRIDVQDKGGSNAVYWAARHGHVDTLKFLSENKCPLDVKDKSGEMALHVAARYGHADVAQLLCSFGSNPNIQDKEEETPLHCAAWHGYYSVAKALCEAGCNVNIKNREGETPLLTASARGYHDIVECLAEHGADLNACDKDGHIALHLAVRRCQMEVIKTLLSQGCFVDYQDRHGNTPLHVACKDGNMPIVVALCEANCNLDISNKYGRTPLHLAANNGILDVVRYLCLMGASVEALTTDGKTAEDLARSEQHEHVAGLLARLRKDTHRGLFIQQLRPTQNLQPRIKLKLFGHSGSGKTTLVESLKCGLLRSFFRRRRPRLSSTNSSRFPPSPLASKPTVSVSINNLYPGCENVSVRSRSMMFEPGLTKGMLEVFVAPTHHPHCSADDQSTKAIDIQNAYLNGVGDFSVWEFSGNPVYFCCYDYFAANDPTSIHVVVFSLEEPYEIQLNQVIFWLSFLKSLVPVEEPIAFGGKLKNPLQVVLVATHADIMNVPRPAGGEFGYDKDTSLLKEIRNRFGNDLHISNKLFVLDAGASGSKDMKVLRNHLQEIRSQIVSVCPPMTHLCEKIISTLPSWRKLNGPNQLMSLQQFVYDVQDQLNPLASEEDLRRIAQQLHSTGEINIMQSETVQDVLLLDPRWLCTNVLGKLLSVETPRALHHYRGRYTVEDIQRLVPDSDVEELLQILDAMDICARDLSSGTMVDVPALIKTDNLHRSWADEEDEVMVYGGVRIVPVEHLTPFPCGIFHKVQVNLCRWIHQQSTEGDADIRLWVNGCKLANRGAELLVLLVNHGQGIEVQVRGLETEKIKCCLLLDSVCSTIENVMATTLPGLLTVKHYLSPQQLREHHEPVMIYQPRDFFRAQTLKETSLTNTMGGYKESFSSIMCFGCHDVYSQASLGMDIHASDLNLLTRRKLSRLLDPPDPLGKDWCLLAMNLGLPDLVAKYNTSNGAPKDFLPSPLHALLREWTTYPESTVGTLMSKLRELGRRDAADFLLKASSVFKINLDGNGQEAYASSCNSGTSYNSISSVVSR
Consider `NC(=O)Nc1sc(-c2ccc(F)cc2)cc1C(N)=O`, for which the residual activity (in general, the signal under treatment as a percentage of the control signal) turned out to be 83%. With `Nc1nc(Nc2ccc(S(N)(=O)=O)cc2)nn1C(=O)c1c(F)cccc1F`, the residual activity is 97%. The same measure for `Oc1cccc(-c2nc(N3CCOCC3)c3oc4ncccc4c3n2)c1`: 99%; for `COc1cc2ncc(-c3ccccc3)nc2cc1OC`: 87%; for `O=c1cc(N2CCOCC2)oc2c1ccc1ccccc12`: 90%. Turning to `O=C1NC(=O)/C(=C\c2ccc3nccnc3c2)S1`, the residual activity was 87%.

Consider `CNc1cc2c(Nc3cccc(Br)c3)ncnc2cn1`, for which the residual activity was 97%.

As for `CC(C)c1nn(-c2c(Cl)cccc2Cl)c2nc(Cc3ccc(OCCO)cc3)[nH]c(=O)c12`, the residual activity came to 94%. On to `COc1cc2ncnc(Nc3ccc(O)c(Br)c3)c2cc1OC`, for which the residual activity is 88%. For the compound `Cn1nc2c3c(cccc31)C(=O)c1ccccc1-2`, the residual activity was found to be 85%. With `CC(C)n1cnc2c(NCc3ccccc3)nc(NCCCO)nc21` the figure was 83%; with `O=C1NC(=O)c2c1c1c3ccccc3[nH]c1n1cncc21`, 57%. With `CN(C)S(=O)(=O)c1ccc2c(c1)/C(=C/c1cc3c([nH]1)CCCC3)C(=O)N2`, the residual activity stood at 90%.

Regarding `COc1cc2nccc(Oc3ccc(NC(=S)NC(=O)c4ccccc4C)cc3)c2cc1OC`, the residual activity stood at 81%.

For `CC(C)[C@H](CO)Nc1nc(Nc2cc(N)cc(Cl)c2)c2ncn(C(C)C)c2n1`, the residual activity amounted to 92%.

Consider `Cn1cc(/C=C2\C(=O)Nc3ccc(S(N)(=O)=O)cc32)c2ccccc21`, for which the residual activity amounted to 94%.

`O=C(Nc1cccc(Nc2cc(Nc3cccc(C(F)(F)F)c3)ncn2)c1)C1CC1`: the residual activity came to 109%. `O=C(O)c1ccc2c3c1cccc3c(=O)n1c3ccccc3nc21`: the residual activity amounted to 79%. With `Fc1ccc(-c2nc3n(c2-c2ccncc2)CCS3)cc1` the figure was 85%; with `O=C(NC(NC(=S)Nc1ccc(F)c([N+](=O)[O-])c1)C(Cl)(Cl)Cl)C(c1ccccc1)c1ccccc1` (stereo not given), 90%. With `CCOc1cc2ncnc(Nc3cccc(Br)c3)c2cc1OCC` the figure was 83%; with `Cn1c2ccccc2c2c3c(c4c5ccccc5n(CCC#N)c4c21)CNC3=O`, 101%; with `c1ccc(-c2n[nH]c3c2oc2ccccc23)cc1`, 94%. The same measure for `Cc1ccc(S(=O)(=O)/C=C/C#N)cc1`: 88%; for `Nc1ncnc2c1cnn2-c1ccccc1`: 84%. For the compound `O=C1Nc2ccc(Cl)cc2/C1=C/c1cc(Cl)c(O)c(Cl)c1`, the residual activity turned out to be 79%. With `CC(C)n1cnc2/c(=N/c3cccc(Cl)c3)nc(NCCO)[nH]c21` the figure was 89%.

For `O=C(Nc1nc2ccccc2n1CCN1CCOCC1)c1cccc([N+](=O)[O-])c1`, the residual activity worked out at 85%. Take `c1ccc(-c2n[nH]cc2-c2ccnc3ccccc23)nc1`: the residual activity came out at 91%. With `CO[C@H]1C[C@@H]2CC[C@@H](C)[C@@](O)(O2)C(=O)C(=O)N2CCCC[C@H]2C(=O)O[C@H]([C@H](C)C[C@@H]2CC[C@@H](O)[C@H](OC)C2)CC(=O)[C@H](C)/C=C(\C)[C@@H](O)[C@@H](OC)C(=O)[C@H](C)C[C@H](C)/C=C/C=C/C=C/1C` the figure was 95%.

The values above are taken from ChEMBL document CHEMBL2218924, “A broad activity screen in support of a chemogenomic map for kinase signalling research and drug discovery” (Biochem J, 2013).
